# Screening results: PubChem, The Scripps Research Institute Molecular Screening Center
# bovine MsrA act = bovine MsrA enzyme activators, primary screen, biochemical, absorbance, HTS; activation, % at 10.6 µM; purified bovine MsrA, absorbance read-out; Methionine sulfoxide reductase A (Bos taurus); 360,000 compounds, 0.3% hits; AID 602163, 2012; in the data active = activation above about 7.5%;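 also: 0% = vehicle and 100% = reference activator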
# PKA-R2B act = activators of PKA-R2B holoenzyme, primary screen, biochemical, fluorescence polarization, Cy5-IP20, human; cAMP-dependent protein kinase catalytic subunit beta (Homo sapiens) + cAMP-dependent …; PKA-R2B holoenzyme dissociation; R2B truncated from residue 108, S112A mutant; 0% DMSO only, 100% 113 µM cGMP; activation, % at 11.4 µM; 340,000 compounds, 0.079% hits; AID 504700, 2011;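 active = activation above a cutoff set at the mean over all compounds plus 3 SD, cut at about 18% in these data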;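 also: higher means more holoenzyme dissociation and a rise in polarization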
# Target sequence (P31323 whole entry, looked up, other chains not shown, the tested form may be a part): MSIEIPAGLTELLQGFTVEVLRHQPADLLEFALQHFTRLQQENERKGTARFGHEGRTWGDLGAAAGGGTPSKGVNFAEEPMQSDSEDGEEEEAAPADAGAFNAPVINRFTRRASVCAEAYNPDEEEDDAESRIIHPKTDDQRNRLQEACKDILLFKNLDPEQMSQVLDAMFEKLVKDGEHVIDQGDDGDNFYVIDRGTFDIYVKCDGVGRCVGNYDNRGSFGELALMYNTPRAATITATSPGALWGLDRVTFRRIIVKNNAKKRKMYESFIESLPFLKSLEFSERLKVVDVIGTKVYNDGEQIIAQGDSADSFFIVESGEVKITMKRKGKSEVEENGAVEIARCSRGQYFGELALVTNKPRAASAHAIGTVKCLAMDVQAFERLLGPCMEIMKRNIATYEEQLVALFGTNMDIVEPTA
# MsrA inh = bovine MsrA enzyme inhibitors, primary screen, biochemical, absorbance, HTS; Methionine sulfoxide reductase A (Bos taurus); 360,000 compounds, 0.75% hits; inhibition, % at 15.5 µM; purified bovine MsrA, absorbance read-out;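 also: 0% = vehicle wells with enzyme and 100% = reference inhibitor wells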
# PKA-R1A activ = activators of PKA-R1A holoenzyme, primary screen, biochemical, fluorescence polarization, Cy5-IP20, bovine R1A, mouse PKAc; cAMP-dependent protein kinase type I-alpha regulatory subunit (Bos taurus) + …; PKA-R1A dissociation; scaled: DMSO 0%, 113 µM cGMP 100%; activation, % at 11.4 µM; 340,000 compounds, 0.083% hits; AID 504707, 2011;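 active = percent activation above the mean of all tested compounds plus 3 SD, cut at about 19% in these data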;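 also: higher means more PKAc released from R1A so a rise in polarization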
# MsrA conf = bovine MsrA inhibitors, retest, confirmation, biochemical, absorbance, HTS; purified bovine MsrA, absorbance read-out; shares compounds with MsrA inh; 2,300 compounds, 41% hits; inhibition, % at 15.5 µM;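 also: coupled to thioredoxin reductase with NADPH and selenocystamine and DMSO as substrate; 0% = vehicle only and 100% = full effect of reference inhibitor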
# The depositor's hits bear a star; · = not tested or not shown. An excerpt weighted towards active compounds, which were near 1.1% of everything screened. Rule as the data show it, unless noted: active = inhibition above about 4.5%; inactive = the rest.
SMILES,bovine MsrA act,PKA-R2B act,MsrA inh,PKA-R1A activ,MsrA conf
CCN=C1NC(c2ccc(F)cc2)C(C(=O)OC)=C(C)N1Cc1ccccc1C(F)(F)F (centres undefined),·,·,-1,·,·
O=c1nc(N/N=C/c2ccccn2)cn[nH]1,-2,-6,4.7*,-4,3
C(=N\n1cnnc1)/c1ccc(N2CCOCC2)cc1,-11,1,4,8,·
C/C(=N\NC(=O)c1ccc(F)cc1)c1ccc(N2CCOCC2)cc1,-3,4,2,4,·
O=C(O)/C=C/c1ccc(-c2cccc(C(F)(F)F)c2)o1,-6,-12,6.0*,3,4
CCN1CCN(C(=O)C2=CC(c3ccc(C)cc3)=NS(=O)(=O)N2C)CC1,-2,-1,3,-2,·
C=CCn1c(O)c(CN2CCCCC2)c(C)c(C#N)c1=O,-4,-2,2,10,·
Cc1cc(C)n2nc(N)c(N=Nc3ccccc3)c2n1,-2,1,5.2*,-13,4
CCc1ccc(NC(=O)C(C)OC(=O)CCC(=O)c2cccs2)cc1 (centres undefined),-2,-1,1,-4,·
O=[N+]([O-])c1ccc(N/N=C2\CC3CC=CC23)cc1 (centres undefined),-14,11,1,4,·
CN1/C(=C/C=N/n2cnnc2)C(C)(C)c2ccccc21,-6,1,4.8*,-2,4
S=c1[nH]nc(-c2ccccc2)n1/N=C/C=C/c1ccco1,2,-1,5.7*,-3,6.2*
C=CCC1S/C(=N/N=C/c2cccs2)NC1=O (centres undefined),-4,0,6.7*,-5,5.7*
C[C@H]1[C@@H]2C[C@@]3(O[C@H](c4ccc(C(F)(F)F)cc4)N=C3C[C@@H]1c1ccccc1)N(Cc1ccncc1)C2=O,·,·,0,·,·
Cc1ccc(S(=O)(=O)N2CCCOC2CNC(=O)C(=O)NC2CCCC2)cc1 (centres undefined),-5,-7,1,2,·
Cc1ccc(/C=C(\C#N)C(=O)NCC2CCCO2)o1 (centres undefined),-10,12,5.2*,-6,4.6*
COc1ccc2ccc(OC)c(/C=N/n3cnnc3)c2c1,-4,-4,1,-5,·
Cn1cnnc1SCC(=O)Nc1ccc2ccccc2c1,-2,-1,-1,-6,·
O=C(COc1ccccc1[N+](=O)[O-])Nc1cccc(Cl)c1N1CCOCC1,-3,5,5.9*,-4,2
O=C1c2ccccc2C(=O)c2c1ccc(O)c2O,-2,0,1,-12,·
O=C(c1ccc2nccnc2c1)N1CCCC(Nc2ccc(F)c(F)c2)C1 (centres undefined),-2,12,1,9,·
CCCn1c(SC/C(O)=C(\C#N)c2nc3ccccc3[nH]2)n[nH]c1=O,-5,-9,4.7*,-4,2
CCOc1cc(/C=N/NC(=O)C(=O)NCc2cccnc2)ccc1O,-8,5,5.7*,1,4
Cc1cc(C)c(NC(=O)COC(=O)c2ccc([N+](=O)[O-])s2)c(C)c1,-4,-9,0,-16,·
CCN(CC)CCN1C(=O)C(=O)/C(=C(/O)c2ccc(C)cc2)C1c1cccnc1 (centres undefined),-3,-10,5.9*,5,0
SMILES,bovine MsrA act,PKA-R2B act,MsrA inh,PKA-R1A activ,MsrA conf
O=C(/C=C(\Nc1cccc(Cl)c1F)c1ccccc1)c1ccccc1,·,·,0,·,·
O=C1c2ccccc2C(=O)c2c1cccc2N1CCCC1,2,-6,36*,-6,0
O[C@@H]1CN(C2CCN(Cc3ccccc3)CC2)CC[C@H]1N1CCCCCC1,0,3,0,-6,·
CC(C)C[C@H](NC(=O)c1ccc(Cl)c(Cl)c1)C(=O)N1CCC[C@H]1C(=O)NCc1ccccc1,·,·,-1,·,·
COc1ccc(-c2nc(C)c(C(C)=O)n2O)cc1[N+](=O)[O-],-4,-10,4.8*,2,3
Nc1ccc(C(=O)C(=O)c2ccc(N)cc2)cc1,-6,9,7.5*,12,6.8*
CO[C@@H]1[C@H](O)CC[C@]2(O)CN(c3ccccc3)[C@](C)([C@H](O)CC=C(C)C)[C@@H]12,·,·,0,·,·
Cc1ccc(C(=O)N/N=C/c2ccc(N3CCOCC3)cc2)c(C)c1,-2,7,5.5*,5,4
Cc1nc2ccccn2c1C(=O)N/N=C/c1ccc([N+](=O)[O-])o1,4,-25,5.2*,-4,3
COc1cc(/C=N/N=C(\N)c2nonc2N)cc(OC)c1O,-4,-7,3,-3,·
CCn1cc(/C=C(\NC(=O)c2ccccc2F)C(=O)NCCN2CCOCC2)c2ccccc21,-5,3,5.3*,1,3
O=C(Nc1sc2c(c1C(=O)O)CCCCC2)c1ccco1,-1,2,6.0*,-6,4
CCCCc1cc(=O)oc2c(CN(C)C)c(O)c(Cl)cc12,-5,-7,5.0*,-6,2
O=C(/C=C/c1cccs1)Nc1nc(-c2ccccc2)cs1,-6,4,1,-3,·
COc1ccc(S(=O)(=O)Nc2cc(SCC(=O)O)c(O)c3ccccc23)cc1,5,-5,7.4*,0,0
CCCCCCCCN1C(=O)[C@@H](CC(=O)NCc2cccs2)C[C@@]2(C(=O)OC)C1=C[C@H](C(C)(C)C)O[C@@H]2C,·,·,0,·,·
Cc1ccc(NC(=O)COC(=O)c2ccc([N+](=O)[O-])s2)c(C)c1,5,8,2,-16,·
CC1(C)CC(N2CCCC2)=CC(=[N+]2CCCCCC2)C1,-10,-4,6.7*,1,4.9*
CCc1ccc(S(=O)(=O)/N=C2\C=C(Nc3cccc(C(=O)O)c3)C(=O)c3ccccc32)cc1,1,-3,52*,-18,53*
Cc1cc(N/N=C/c2ccc(N(C)C)cc2)c2ccccc2n1,-4,2,5.0*,-6,1
CC(=O)N1CCN(c2ccc(N3CCN(Cc4ccccc4)[C@@H](C)C3)c(C)c2)[C@@H](C)C1,·,·,-1,·,·
Oc1ccc(/C=N/N=C/c2ccc(O)c(O)c2)cc1O,-6,3,4.7*,3,6.4*
COc1ccc(NC(=O)Cn2c(=O)oc3cc(Cl)ccc32)c(OC)c1,-10,4,-2,0,·
COc1cccc2c1Oc1cc([N+](=O)[O-])cc(N(C)C(C)=O)c1C=C2,-8,-3,15*,-8,11*
O=P(CCCCCCCCCP(=O)(c1ccccc1)c1ccccc1)(c1ccccc1)c1ccccc1,5,-4,1,-5,·
COc1ccc(C(=O)NC2CCN(CC(=O)NC3CCCCC3)CC2)cc1,-3,-8,0,10,·
